FBPA Giardia inh – Giardia lamblia aldolase inhibition; A8B2U2; actives 0.71% (n = 290,000); AID 2451; purified Giardia FBPA; Potency, µM (doses to about 59.6 µM), actives largely listed as inhibitors; further: nearly all actives have a fitted effect of over 55% in size
Target sequence (A8B2U2 whole entry, looked up): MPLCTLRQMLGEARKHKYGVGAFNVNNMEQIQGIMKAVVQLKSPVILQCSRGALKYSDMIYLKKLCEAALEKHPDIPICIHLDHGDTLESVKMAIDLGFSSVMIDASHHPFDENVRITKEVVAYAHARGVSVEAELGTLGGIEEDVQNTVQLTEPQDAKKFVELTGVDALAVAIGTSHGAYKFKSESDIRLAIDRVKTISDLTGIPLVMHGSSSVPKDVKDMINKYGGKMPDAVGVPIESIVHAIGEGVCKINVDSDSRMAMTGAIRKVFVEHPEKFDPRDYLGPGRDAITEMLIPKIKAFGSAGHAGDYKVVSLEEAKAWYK
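40 nM FBPA preincubated 10 min at RT with compound (up to 57.5 uM final), then substrate plus GAPDH/TPI/NAD/arsenate coupling and diaphorase/resazurin added. Fluorescence read after 20 min at RT, 525/598 nm.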
LmPK inhibitor – blocks Leishmania mexicana pyruvate kinase activity; Q27686; purified LmPK, Kinase-Glo ATP luminescence, 1 h; Potency, µM (titrated, usually from 57.5 µM), actives largely listed as inhibitors; actives 0.37% (n = 290,000)
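Purified LmPK (0.1 nM) with 0.5 mM PEP and 0.1 mM ADP in imidazole buffer pH 7.2 with MgCl2/KCl, 1 h at room temperature. ATP formed was read by luciferase luminescence and normalized to no-enzyme and uninhibited controls.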
Shiga toxin inh – inhibitors of Shiga toxin in Vero cells | inhibition, % at 38.7 µM | AID 2315 | Vero cells, Shiga toxin protein synthesis inhibition reporter | actives 9.2% (n = 290,000); in the data active means inhibition mostly above about 28%, no sharp cut-off; inactive means mostly below about 43%
Sm TGR block – inhibitors of Schistosoma mansoni thioredoxin glutathione reductase. Q962Y6. purified TGR, DTNB reduction, TNB absorbance 405 nm. Potency, µM (series often up to 114 µM), hits mostly inhibitors. actives 3% (n = 360,000). AID 485364; further: nearly all actives have a fitted effect of over 60% in size
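Kinetic colorimetric format: TGR-catalysed, NADPH-driven DTNB reduction monitored via TNB absorbance. Enzyme dispensed at 20 nM; compound exposure 15 min at room temperature before reaction start.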
Cycloheximide cs – affects cycloheximide protein synthesis inhibition readout, counter-screen. AID 2314. max response, %. cell reporter, cycloheximide protein synthesis inhibition counterscreen. actives 12% (n = 300,000); in the data active means max response mostly above about 13%, no sharp cut-off; inactive means mostly below about 14%; further: read at 38.3 µM for the half of the compounds with a filed dose
Tb PYK inh – T. brucei pyruvate kinase inhibition; TbPYK enzyme, Kinase-Glo Plus ATP luminescence, 45 min; Potency, µM (doses to about 76.8 µM), hits mostly inhibitors; actives 0.12% (n = 410,000); AID 624173; further: nearly all actives have a fitted effect of over 50% in size
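Luminescent Kinase-Glo Plus end-point after 45 min room-temperature reaction of T. brucei pyruvate kinase started with 130 uM ADP (final). Buffer TEA 50 mM pH 7.2 with KCl, MgCl2, BSA, Tween-20; titration-based qHTS with fitted concentration-effect curves.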
Numbers stand for hits; n = inactive; u = inconclusive; x = no result given; + = active, no number; [ ] = remark or other dose. Only a selection was taken, and hits are over-represented in it overall. Unless noted, the call rests on the fitted dose curve; in most records, active means well fitted curve in the direction sought with a large enough effect; inconclusive means small, poorly fitted or top-dose-only effect, or another doubt; inactive means no such curve, though single readings can be large; an effect the other way counts as inactive or inconclusive.

SMILES	FBPA Giardia inh	LmPK inhibitor	Shiga toxin inh	Sm TGR block	Cycloheximide cs	Tb PYK inh
Cc1nc(N2CCCC2)c2c(C(=O)N3CCN(c4cc(Cl)ccc4C)CC3)c(C)oc2n1	x	x	x	n	x	n
Cc1cccc(C)c1N=C1NN=C(c2ccccc2F)CS1	n	n	n	n	n	n
Cn1c(CNc2ccc(Br)cc2)nc2ccccc21	n	n	114	n	40	n
O=C(COc1ccc(Cl)cc1)NCC(c1ccco1)S(=O)(=O)c1ccccc1 (configuration not stated)	x	x	x	u	x	n
COc1ccccc1C(=O)Nc1ccc(-c2cc(C(F)(F)F)nn2-c2ccccc2)cc1	x	x	x	n	x	n
CC(C)NCC(O)COc1ccc2c(c1)CCC2 (configuration not stated)	n	n	110	n	32	n
COc1cc(NC(=O)Cn2c(=O)ccc3cc(S(=O)(=O)N4CCCC4)ccc32)cc(OC)c1	x	x	x	n	x	n
CN(C)CCCN=c1cc(-c2ccccc2)oc2ccc(Cl)cc12	n	n	n	n	14	n
Cc1ccc(C(=O)NCCc2cccs2)cc1	n	u	n	n	n	n
COc1ccc(NC2c3ccccc3C(=O)N2Cc2ccco2)cc1OC (configuration not stated)	n	n	n	n	n	n
COc1ccc(OC)c(N/C=C/C(=O)c2ccccc2)c1	n	u	n	n	n	u
Cc1c(CCNC(=O)C(C)(C)C)sc2nc(-c3ccc(F)cc3)nn12	x	x	x	n	x	n
CCCc1nnc(NC(=S)Nc2ccccc2)s1	n	n	42	n	27	n
Cc1cc(C(=O)N/N=C/c2ccco2)n[nH]1	n	n	n	n	29	n
CCOCCCNC(=O)c1cc(=O)[nH]c2ccc(S(=O)(=O)N3CCCC3)cc12	x	x	x	n	x	n
O=S(=O)(Nc1nccs1)c1ccc(F)cc1	n	n	58.8	n	38.4	n
O=C(CC(=O)c1ccccc1)Nc1cccnc1	n	n	n	n	24	n
CC(C)c1cnc2c(c1SCC(=O)c1ccccc1)c(=O)n(C)c(=O)n2C	x	x	x	n	x	n
Cc1ccc(C)c(Cn2c3ccccc3c3cnn(CC(=O)NC(C)CCc4ccccc4)c(=O)c32)c1 (configuration not stated)	x	x	x	n	x	n
CCCCc1ccc(-n2nc3cc(Cl)c(NC(=O)c4ccc(OC)cc4)cc3n2)cc1	x	x	x	n	x	n
CCCCCCCCCC[N+](C)(C)CC/C=C1/c2ccccc2Sc2ccc(Cl)cc21	n	n	n	17.8µM	n	n
Cc1cccc(CSc2ccc(-c3ccco3)nn2)c1	n	n	n	u	16.6	n
O=C(COC(=O)C1CC1)Nc1ccc(N=Nc2ccccc2)cc1	n	n	79	n	66	n
CC(C)(C)c1cc(C(C)(C)C)c2oc(=O)c(-c3nc4ccccc4[nH]3)cc2c1	x	x	x	n	x	n
Cc1ccc2nc(-c3ccccc3N)[nH]c2c1	n	u	n	x	41.2	n
SMILES	FBPA Giardia inh	LmPK inhibitor	Shiga toxin inh	Sm TGR block	Cycloheximide cs	Tb PYK inh
COCc1cc(=O)n2[nH]c(-c3ccccc3)cc2n1	n	n	n	n[11.4 µM]	23.3	n
O=C(CCC(=O)c1ccc(F)cc1)OCc1nnc(-c2ccc([N+](=O)[O-])cc2)o1	x	x	x	20µM	x	n
CC(C)=CCc1c(O)cc2c(c1O)C(=O)CC(c1ccc(O)cc1)O2 (configuration not stated)	n	n	n	n	23	n
CCCCc1nc2c(c3c1C[C@H](C)OC3)CN(C(=O)C1CCCCC1)CC2	n[12.9 µM]	n[11.5 µM]	x	x	x	x
CC(C)Oc1ccccc1-c1nc(SCC(=O)c2ccc(F)cc2)n[nH]1	x	x	x	n	x	n
CCOC(=O)C1=C(O)/C(=C\c2ccc(CNS(=O)(=O)c3ccc(Br)cc3)o2)N=C1C	n	n	n	40µM	n	n
CCN(CC)CCNC(=O)c1cc(Nc2ccc(OC)c(OC)c2)nc2ccccc12	n	n	n	n	n	n
O=C(Nc1scc(-c2ccccc2)c1C(=O)O)c1ccc(F)cc1	n	n	20	n	24	n
CNc1nc(-c2ccc3c(c2)CCN3C(=O)c2ccccc2F)c(C)s1	n	n	61.1	n	17.5	u
Cc1cccc2cc(-c3nc4ccc(C(=O)O)cc4[nH]3)c(=O)oc12	u	n	37.1	n	24.6	n
COc1ccc(-c2nc3ccccc3n2Cc2ccccc2)cc1	n	n	n	n	25	n
COc1cccc(C(=O)NCC(c2ccc(N(C)C)cc2)N2CCCC2)c1OC (configuration not stated)	x	x	x	n	x	n
C=CCOc1ccc(CNn2c(C)n[nH]c2=S)cc1OC	n	n	55	n	28	u
Cc1ccc(N2C(=O)CC(Sc3cccs3)C2=O)cc1 (configuration not stated)	n	n	n	7.1µM	n	n
COC(=O)c1sccc1S(=O)(=O)N(CC(=O)Nc1c(C)cccc1C)c1ccc(C)c(C)c1	x	x	x	n	x	n
COc1ccccc1C(=O)Nc1ccc(C(=O)OCc2cc(=O)n3c4c(sc3n2)CCCC4)cc1	x	x	x	n	x	n
O=C(NCCN1CCOCC1)c1ccc(NC(=O)c2ccc(Br)o2)cc1	x	x	x	x	x	n
COc1ccc(/C=C2\SC(=S)N(CC(=O)NCCO)C2=O)cc1	n	n	n	n	20.8	n
C#CCSc1nnc(-c2c[nH]c3ccccc23)n1C	n	n	n	n	18.0	n
COc1ccc2c(c1)O[C@@H](c1cccc(C(F)(F)F)c1)[C@H](OC(=O)NS(=O)(=O)c1ccc(F)cc1)C2=O	n	x	x	x	x	x
COc1cc(CNCc2cccs2)ccc1OCc1ccccc1	n	n	n	n	25.8	n
CCOC(=O)c1ccc(NC(=O)c2cc3ccccc3o2)cc1	n	n	41	u	32	n
CC(=O)Nc1cccc(-c2csc(C(C)(NC(C)=O)c3ccccc3)n2)c1 (configuration not stated)	x	x	x	x	x	n
COc1ccc2c(CNCCc3cccs3)c(C(=O)O)n(Cc3ccccc3C)c2c1	x	x	x	n	x	n
Cc1ccc(NC2=C(CC(=O)O)C(c3ccc(F)cc3)N(c3ccc(C)cc3)C2=O)cc1 (configuration not stated)	x	x	x	n	x	n
SMILES	FBPA Giardia inh	LmPK inhibitor	Shiga toxin inh	Sm TGR block	Cycloheximide cs	Tb PYK inh
O=C(COC(=O)CNC(=O)c1cccs1)Nc1ccccc1C(F)(F)F	n	n	n	n	n	n
O=C(Cn1cnc2ccccc2c1=O)c1cccs1	n	n	n	n	n	n
COC(=O)C1=C(O)/C(=C\c2ccc(CNS(=O)(=O)c3ccc(Cl)cc3)o2)N=C1C	u	n	n	28µM	n	n
Cc1ccccc1Cc1c(C)nc2c(C(=O)NCc3ccco3)cnn2c1C	n	n	n	22µM	n	n
CCOC(=O)C1CCN(C(=O)c2cc3c(=O)n4cccc(C)c4nc3s2)CC1	n	n	n	n	n	n
CCN(CC)c1ccc(CNCCc2ccccc2F)cc1	n	n	n	n	n	n
O=C(Nc1ccc(F)cc1)c1ccccc1NC(=O)C1CCCCC1C(=O)O (configuration not stated)	x	x	x	x	x	n
COc1cccc(CNC(=O)c2ccc(NC(=O)N3CCCCc4ccccc43)cc2)c1	x	x	x	n	x	n
O=C(Nc1nccc(-c2cccs2)n1)c1cccs1	n	n	67	n	31	n
COc1ccc(-c2cc(-c3ccccc3)nc(Cl)n2)cc1OC	n	n	n	n	14	n
COc1cccc(C2=NOC(C(=O)N3CCC4(CC3)OCCO4)C2)c1 (configuration not stated)	n	n	97	n	52	n
